This is part of a sample that, as a whole, favours compounds with a hit. Of some 79,000 tested, about 15% had one in any assay. Values without a mark were called inactive. Activity calls are given as the source filed them. No stated cut-off is given here; in the data, active means growth inhibition above about 70%; inactive means the rest.
Assays:
[1] = NCI Yeast Anticancer Drug Screen. Data for the rad50 strain (AID 155);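 further: 0% = growth of vehicle-only cultures of the same strain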; settings: S. cerevisiae rad50 strain growth inhibition, stronger effect = higher value
Procedure, shortened: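 Relative growth inhibition (compound vs vehicle) was measured in yeast with a defined repair-gene alteration.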

[2] = NCI Yeast Anticancer Drug Screen. Data for the mec2-1 strain (AID 157); settings: S. cerevisiae mec2-1 strain, stronger effect = higher value
Procedure, shortened: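 Mutant yeast (mec2-1) grown with compound; growth inhibition relative to vehicle control reported.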

[3] = NCI Yeast Anticancer Drug Screen. Data for the sgs1 mgt1 strain (AID 161);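 further: 0% = growth of cultures given vehicle only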; settings: S. cerevisiae sgs1 mgt1 strain, stronger effect = higher value
Procedure, shortened: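 Percent growth inhibition was derived by comparing compound-exposed mutant yeast with vehicle-exposed cultures. The strain carries alterations in DNA damage repair.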

[4] = NCI Yeast Anticancer Drug Screen. Data for the cln2 rad14 strain (AID 165);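 further: 0% = growth equal to vehicle treated cultures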; settings: S. cerevisiae cln2 rad14 strain, stronger effect = higher value
Procedure, shortened: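 Readout is yeast growth inhibition versus vehicle-treated controls, using a strain with cln2 and rad14 alterations exposed to compound.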

[5] = NCI Yeast Anticancer Drug Screen. Data for the bub3 strain (AID 167); settings: S. cerevisiae bub3 mutant strain, stronger effect = higher value
Procedure, shortened: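 Screening used yeast with an engineered genetic alteration affecting cell cycle control. Compound-exposed cultures were compared with vehicle cultures, and reduced growth was taken as inhibition.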

[6] = NCI Yeast Anticancer Drug Screen. Data for the mlh1 rad18 strain (AID 175); settings: S. cerevisiae mlh1 rad18 strain growth inhibition, stronger effect = higher value
Procedure, shortened: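 Genetically defined yeast (DNA repair-deficient) exposed to compounds; growth inhibition determined relative to vehicle.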

[7] = at 5.0 µM (retest, dose inferred, filed as 0.5)
[8] = at 50.0 µM (retest, dose inferred, filed as 5.0)

| Structure (SMILES) | growth inhibition [1, 7] | growth inhibition [1, 8] | growth inhibition ([1]; at 50.0 µM) | growth inhibition [2, 7] | growth inhibition [2, 8] | growth inhibition ([2]; at 50.0 µM) | growth inhibition [3, 7] | growth inhibition [3, 8] | growth inhibition ([3]; at 50.0 µM) | growth inhibition [4, 7] | growth inhibition [4, 8] | growth inhibition ([4]; at 50.0 µM) | growth inhibition [5, 7] | growth inhibition [5, 8] | growth inhibition ([5]; at 50.0 µM) | growth inhibition [6, 7] | growth inhibition [6, 8] | growth inhibition ([6]; at 50.0 µM) |
| --- | --- | --- | --- | --- | --- | --- | --- | --- | --- | --- | --- | --- | --- | --- | --- | --- | --- | --- |
| Cc1cc(=O)n(-c2ccc(F)cc2)n1C | 1% | 0% | 30.9% | -6% | 1% | -5.7% | 0% | 2% | 31.7% | 3% | 15% | 22.9% | 0% | -2% | 25.4% | 2% | -16% | -23.6% |
| CC1CCC(C(C)C2C(O)CC3C4CCC5CC(O)CCC5(C)C4CCC32C)NC1 (stereo not given) | 3% | 98% (active) | 91.8% (active) | 1% | 96% (active) | 82.2% (active) | 6% | 97% (active) | 93.2% (active) | -4% | 96% (active) | 90% (active) | 2% | 95% (active) | 90% (active) | 4% | 97% (active) | 92.9% (active) |
| COc1ccc(/C=C/C(C(=O)O)C(=O)O)cc1 | 19% | 65% | 82.7% (active) | -20% | 84% (active) | 76% (active) | 6% | 59% | 76% (active) | 37% | 47% | 44.4% | 14% | 88% (active) | 82.5% (active) | -4% | 89% (active) | 78% (active) |
| CC[N](CC)[Ge]([CH2]C)[CH2]C.CC[N](CC)[Ge]([CH2]C)[CH2]C | 34% | 98% (active) | 57% | 21% | 98% (active) | 76.9% (active) | 56% | 99% (active) | 56.4% | 48% | 98% (active) | 37.1% | 59% | 99% (active) | 75% (active) | 27% | 97% (active) | 77.7% (active) |
| CC(=O)OCC(C(N)=O)(c1ccccc1)c1ccccc1 | -5% | 1% | -2.6% | -2% | 2% | -10% | -1% | -5% | 12.8% | -5% | -3% | 91.5% (active) | -7% | -1% | 2.8% | -6% | -6% | 11% |
| CSc1ccc(/C=C2\CN(C)C/C(=C\c3ccc(SC)cc3)C2=O)cc1 | 43% | 52% | 73.5% (active) | -7% | 32% | 70% (active) | 36% | 61% | 91.6% (active) | 34% | 33% | 68.4% | 25% | 45% | 44% | 29% | 15% | 82.8% (active) |
| O=C(CC(=O)c1ccccc1)CC(O)(c1ccccc1)c1ccccc1 | 30% | 90% (active) | 84.9% (active) | 32% | 94% (active) | 89.1% (active) | 26% | 89% (active) | 89.7% (active) | 27% | 72% (active) | 87.6% (active) | 42% | 94% (active) | 87.9% (active) | 42% | 88% (active) | 86.5% (active) |
| COC1=CC(=O)[C@H]2CC(C)=CC[C@]2(C)C1=O | -3% | 2% | 9.35% | 1% | 0% | 6.55% | 2% | 0% | -4.75% | 1% | -2% | 84% (active) | -1% | 0% | 3.35% | -1% | 1% | 15.1% |
| O=S(=O)(O)c1ccc(N=Nc2ccc3c(S(=O)(=O)O)cccc3c2O)c2ccccc12 | 10% | -5% | -1.35% | 6% | -16% | -21.6% | 0% | -18% | -37.2% | -25% | -78% | 35% | -2% | -9% | -16.1% | -5% | -9% | 5% |
| CCOCCOc1ccc(OCCOCC)cc1 | -8% | -13% | -1.9% | -8% | -13% | -1.7% | -66% | -9% | -7% | -4% | -10% | 37.3% | -8% | -4% | -2.95% | 13% | -15% | 0.4% |
| Nc1nc(Cl)cc(Nc2ccc(Cl)c(Cl)c2)n1 | -1% | 91% (active) | 72.8% (active) | -2% | 73% (active) | 70.3% (active) | -4% | 77% (active) | 95.8% (active) | 16% | 58% | 51.7% | 3% | 92% (active) | 93.2% (active) | -3% | 79% (active) | 89.8% (active) |
| O=C(O)C(O)C(O)C(O)C(O)CO.[Ag] (stereo not given) | 99% (active) | 98% (active) | 99.2% (active) | 99% (active) | 99% (active) | 99.3% (active) | 99% (active) | 99% (active) | 99.5% (active) | 99% (active) | 98% (active) | 99.3% (active) | 99% (active) | 98% (active) | 99.3% (active) | 99% (active) | 98% (active) | 99% (active) |
| CCCCCC/C=C\CCCCCCCCCc1c(O)c(OC)cc(O)c1CN(C)C | 5% | 94% (active) | 80.7% (active) | -17% | 94% (active) | 88.3% (active) | 15% | 96% (active) | 87.1% (active) | 13% | 30% | 86.2% (active) | 5% | 96% (active) | 80.8% (active) | 2% | 94% (active) | 79.6% (active) |
| C[n+]1c(-c2ccc(/C=N/Nc3n[nH]c(=S)n3/N=C/c3ccc(-c4cn5ccsc5[n+]4C)cc3)cc2)cn2ccsc21 | -14% | 97% (active) | 97.9% (active) | -2% | 97% (active) | 94.2% (active) | -4% | 96% (active) | 95.3% (active) | -6% | 94% (active) | 93.8% (active) | -29% | 98% (active) | 96.5% (active) | -2% | 97% (active) | 93.5% (active) |
| Cc1ccc([N+](=O)[O-])c2c(NCCCN(C)C)c3ccccc3nc12 | 79% (active) | 98% (active) | 97% (active) | 97% (active) | 99% (active) | 95.8% (active) | 93% (active) | 98% (active) | 97.2% (active) | 95% (active) | 99% (active) | 77.3% (active) | 35% | 97% (active) | 87.8% (active) | 92% (active) | 99% (active) | 97% (active) |
| CN(C)C=Nc1c2ccccc2nc2ccccc12 | 21% | 83% (active) | 71.1% (active) | 23% | 80% (active) | 57.1% | 11% | 65% | 68.7% | 37% | 60% | 55.7% | 5% | 71% (active) | 75% (active) | -8% | 84% (active) | 76.3% (active) |
| CC(=O)[C@H]1CC[C@H]2[C@@H]3CC[C@H]4C[C@@H](N5CCOCC5)CC[C@]4(C)[C@H]3CC[C@]12C | 54% | 63% | 73.3% (active) | 61% | 76% (active) | 36.5% | 70% (active) | 87% (active) | 83.5% (active) | 52% | 30% | 87.5% (active) | 49% | 81% (active) | 59.5% | 76% (active) | 69% | 74.8% (active) |
| CCc1c(C)[nH]c(-c2csc(N)n2)c1C | -1% | 93% (active) | -4.25% | 1% | 95% (active) | 83.9% (active) | -1% | 94% (active) | 2.8% | 1% | 93% (active) | 31.7% | 4% | 92% (active) | 67.8% | 2% | 93% (active) | 56.8% |
| CC(O)C(NC(=O)OCc1ccccc1)C(=O)OC(c1ccccc1)c1ccccc1 (stereo not given) | 0% | 95% (active) | 98% (active) | 17% | 99% (active) | 97.8% (active) | -23% | 98% (active) | 97.5% (active) | -3% | 96% (active) | 97% (active) | 2% | 97% (active) | 97.3% (active) | 10% | 97% (active) | 96.5% (active) |
| Nc1nc(N)c(N=O)c(Nc2cccc(Br)c2)n1 | 57% | 98% (active) | 1.15% | 46% | 99% (active) | 13.8% | 70% (active) | 98% (active) | -6.85% | 48% | 98% (active) | 76.7% (active) | 50% | 98% (active) | 56.1% | 64% | 98% (active) | 5.05% |
